Data on eight compounds can be found in PubChem BioAssay (NCATS).

SMILES strings stand for the structures. Where “and” joins values, the source holds several entries; their conditions need not be identical. Identical values can stand only once. Inconclusive results are not listed. Some compounds were tested as several samples or in several runs, with calls that do not always agree. Calls of active or inactive are those of the source. Unless noted, calls follow the shape of the dose curve; as a rule, active = well fitted curve in either direction with a large enough effect (not every such curve was filed as active); inconclusive = small, poorly fitted or top-dose-only effect, or another doubt; inactive = flat fitted curve, though single readings scatter. Where only a bound is given, the exact number is not on record here.

Experiment [1] can be described thus: AP1 Signaling Pathway (AID 357).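 Also: ME-180 reporter cells stimulated with EGF at its EC50 level; % is scaled to controls: 0 for no effect and ±100 for the full control effect.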 To be noted: ME-180 AP-1-bla reporter, EGF-induced, beta-lactamase ratio, 5 h. Summed up: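 Titration-series screen for positive or negative modulators of EC50 EGF-induced signaling in ME-180 cells carrying an AP-1-driven beta-lactamase reporter. After 5 hours at 37 degrees Celsius, CCF4 460nm/530nm emission ratio gave %Activity; AC50 values derived.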

Experiment [2] deals with Cytochrome P450 1A2 (Homo sapiens) (UniProt P05177). The experiment can be described thus: p450-cyp1a2 (AID 410; calls by dose curve; also: potency is read from the fitted curve at half-maximal effect;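 as to activity change, negative = inhibition: -100% = full effect of reference inhibitor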). To be noted: recombinant CYP1A2, luciferin-ME demethylation, luminescence; series mostly up to 57 µM. In short, it runs like this:
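Luminescent readout of luciferin formed from Luciferin-ME by human CYP1A2; data normalized against complete inhibition by 57 uM furafylline. Enzyme 20nM, substrate 100uM at Km, 100mM KPO4 buffer, 60 min reaction at room temperature.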

For experiment [3], the target named is Glucocorticoid receptor (Homo sapiens) (UniProt P04150). As to the kind of experiment: GR-EFC Redistribution (AID 451; calls by dose curve; also: potency is read from the fitted curve at half-maximal effect). To be noted: CHO-K1 GR-EFC translocation, beta-gal luminescence, 2 h. Summed up: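 CHO-K1 cells stably expressing nuclear-localized β-gal enzyme acceptor and GR fused C-terminally to the enzyme donor fragment; ligand-driven nuclear translocation restores β-gal by complementation. Compounds titrated up to 46 uM final, 2 h at 37 °C; luminescence read.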
Sequence of Glucocorticoid receptor (Homo sapiens) (P04150 whole entry, looked up, the tested form may be a part): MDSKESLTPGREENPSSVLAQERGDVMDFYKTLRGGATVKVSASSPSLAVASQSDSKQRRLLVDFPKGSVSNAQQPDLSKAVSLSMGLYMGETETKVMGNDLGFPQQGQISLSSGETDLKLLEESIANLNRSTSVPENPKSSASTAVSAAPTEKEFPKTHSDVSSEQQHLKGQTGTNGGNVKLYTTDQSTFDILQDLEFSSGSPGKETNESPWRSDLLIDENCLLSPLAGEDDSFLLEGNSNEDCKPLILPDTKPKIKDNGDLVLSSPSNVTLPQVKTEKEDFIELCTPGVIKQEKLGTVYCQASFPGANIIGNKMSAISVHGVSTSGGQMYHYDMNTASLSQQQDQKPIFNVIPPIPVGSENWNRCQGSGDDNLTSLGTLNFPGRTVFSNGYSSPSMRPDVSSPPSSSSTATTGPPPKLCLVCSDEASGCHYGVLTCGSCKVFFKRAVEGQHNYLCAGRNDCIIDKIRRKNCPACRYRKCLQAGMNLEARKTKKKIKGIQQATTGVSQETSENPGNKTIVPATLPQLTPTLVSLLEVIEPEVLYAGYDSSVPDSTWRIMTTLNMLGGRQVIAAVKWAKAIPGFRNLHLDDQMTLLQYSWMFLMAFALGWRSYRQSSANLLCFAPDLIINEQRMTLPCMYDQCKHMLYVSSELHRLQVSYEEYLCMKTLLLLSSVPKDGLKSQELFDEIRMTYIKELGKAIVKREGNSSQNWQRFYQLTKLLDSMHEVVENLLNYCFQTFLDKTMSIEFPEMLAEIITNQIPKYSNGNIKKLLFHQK

Experiment [4] concerns the target Mitogen-activated protein kinase 10 (Mus musculus) (UniProt Q61831). As to the kind of experiment: JNK3 AlphaScreen Assay (AID 530).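 Also: kinase came from lysate of stimulated human HepG2 cells; signal reports phosphorylation of biotinylated GST-cJun 1-79 at Ser73 with 10 µM ATP; % is scaled to controls: 0 for no effect and ±100 for the full control effect.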 To be noted: JNK3 lysate, c-Jun phosphorylation; series mostly up to 57.1 µM. Summed up:
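Inhibitors reduce antibody binding to phosphorylated biotin-cJun, lowering AlphaScreen luminescence. Lysates from HepG2 cells pre-activated by IL-1beta plus TNF-alpha supplied JNK3; compounds were titrated.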
(Alpha assays give light when donor and acceptor beads are brought close together.)

Experiment [5] can be described thus: NFAT Signaling Pathway (AID 444).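 Also: carbachol stimulus at about its EC50 of 1 µM final; % is scaled to controls: 0 for no effect and ±100 for the full control effect.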 To be noted: Jurkat NFAT-bla M1, carbachol, beta-lactamase ratio, 5 h. In short, it runs like this:
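Jurkat cells carrying an NFAT-driven β-lactamase reporter and co-transfected muscarinic M1 receptor were treated with compound plus carbachol (1 uM final, an EC50 level) for 5 h at 37 °C. CCF4 loading followed for 1 h at RT; 460/530 nm ratio gave %activity.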

A short description of experiment [6]: Stat Signaling Pathway (AID 446).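 Also: ME-180 cervical cancer cells given 40 pM IL-6 alongside compound; SIE-controlled beta-lactamase reporter measured as 460/530 nm FRET emission ratio; % is scaled to controls: 0 for no effect and ±100 for the full control effect.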 To be noted: ME-180 SIE beta-lactamase reporter, IL-6 stimulated, 5 h. Summed up: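 Reporter line: ME-180 cervical carcinoma, SIE-beta-lactamase. Treatment: compound with 40 pM IL-6, 5 hrs, 37 C, in low-serum OPTI-MEM with 10 mM HEPES pH 7.3. Detection: 460/530 nm fluorescence.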
Experiment [7] can be described thus: Cell Viability - BJ (AID 421; calls by dose curve;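 also: potency is read from the fitted curve at half-maximal effect; cells exposed to compound for 40 hours at 37 °C before readout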). To be noted: BJ fibroblast viability, qHTS. Summed up:
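Cytotoxicity as drop in intracellular ATP (CellTiter-Glo, 20 min RT) after 40 hr compound exposure of BJ fibroblasts at 37 °C. Titrations scaled between DMSO and 100 uM tamoxifen, Hill-fitted for AC50.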

Experiment [8] is described as follows: Cell Viability - Hek293 (AID 427;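 active = compounds whose dose-response curve shows a full or clear partial loss of cell viability, called from curve shape rather than a numeric limit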;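 also: potency is read from the fitted curve at half-maximal effect; cells exposed to compound for 40 hours at 37 °C before reading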). To be noted: qHTS. Summed up: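 Luminescent ATP content (CellTiter-Glo, 20 min at room temperature) was measured after a 40 hr, 37 °C compound exposure of HEK293 cells. AC50 values came from Hill-equation fits of qHTS concentration-response data normalized to DMSO and 100 uM tamoxifen.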
(In qHTS, concentration-response curves come from the screen itself.)

Experiment [9] is described as follows: Cell Viability - HepG2 (AID 433; calls by dose curve;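 also: potency is read from the fitted curve at half-maximal effect; potency for ATP loss meaning cytotoxicity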). To be noted: qHTS. Summed up:
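Cytotoxicity is scored as loss of intracellular ATP in HepG2 cells exposed to compounds for 40 h. Concentration-response curves, normalized to DMSO and 100 uM tamoxifen, give AC50 values.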

A short description of experiment [10]: Cell Viability - MRC5 (AID 434; calls by dose curve;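 also: potency is read from the fitted curve at half-maximal effect; potency reflects cytotoxicity seen as loss of intracellular ATP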). To be noted: MRC5 lung fibroblast viability, qHTS. In short, it runs like this: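 MRC5 normal human lung fibroblasts (1500/well) were treated with compounds for 40 hr at 37 °C in complete medium, and viable cells were measured as intracellular ATP by CellTiter-Glo luminescence. AC50 came from Hill fits, normalized to DMSO and 100 uM tamoxifen.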

The nature of experiment [11]: Cell Viability - SK-N-SH (AID 435; calls by dose curve;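 also: potency is read from the fitted curve at half-maximal effect; compound exposure lasted 40 h at 37 °C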). To be noted: SK-N-SH neuroblastoma cell viability qHTS. In short, it runs like this:
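Cells seeded at 1500 per well and incubated 5 hr at 37 °C. Compound added, then 40 hr at 37 °C. CellTiter-Glo added, 20 min at room temperature, luminescence read.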

The nature of experiment [12]: Cell Viability - N2a (AID 540; active = well fitted curve in the direction sought with a large enough effect; an effect the other way counts as inactive or inconclusive;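 also: plate controls were DMSO alone for no effect and tamoxifen control for full effect; nearly all actives have a fitted effect of over 45% in size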). To be noted: N2a mouse neuroblastoma cell viability; activity change, negative = cytotoxicity: at 92.2 µM (top of the series). Summed up: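 Luminescent ATP signal (CellTiter-Glo, 20 min at room temperature) served as the viability read-out after N2a cells were treated with compounds for 40 hours at 37 °C. Concentration-response data were fitted to the Hill equation for AC50.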

Experiment [13] can be described thus: Cell Viability - NIH 3T3 (AID 541; active = well fitted curve in the direction sought with a large enough effect; an effect the other way counts as inactive or inconclusive;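 also: plate controls were DMSO alone for no effect and tamoxifen positive control for full effect; nearly all actives have a fitted effect of over 25% in size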). To be noted: NIH 3T3 cell viability, qHTS; series mostly up to 92.2 µM. Summed up: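 Luminescent ATP signal (CellTiter-Glo) served as the viability read-out after NIH 3T3 cells were exposed to compounds over a concentration range for 40 hr at 37 °C. Hill-equation modelling of concentration-response data gave AC50.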
Experiment [14] can be described thus: Cell Viability - HUV-EC-C (AID 542; active = well fitted curve in the direction sought with a large enough effect; an effect the other way counts as inactive or inconclusive; also: % is scaled to controls: 0 for no effect and ±100 for the full control effect; nearly all actives have a fitted effect of over 35% in size). To be noted: HUV-EC-C endothelial cell viability, qHTS; series mostly up to 92.2 µM. In short, it runs like this: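 qHTS cytotoxicity: HUV-EC-C, 1000 cells/well, 5 hr settle, compound 40 hr 37 °C, CellTiter-Glo, luminescence. AC50 via Hill equation.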
A short description of experiment [15]: Cell Viability - H-4-II-E (AID 543; active = well fitted curve in the direction sought with a large enough effect; an effect the other way counts as inactive or inconclusive; also: % is scaled to controls: 0 for no effect and ±100 for the full control effect; nearly all actives have a fitted effect of over 35% in size). To be noted: H-4-II-E rat hepatoma viability; series mostly up to 92.2 µM. In short, it runs like this:
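Luminescent ATP signal (CellTiter-Glo) served as the viability read-out, with cytotoxicity seen as a concentration-dependent ATP drop. Cells were treated for 40 hours in complete medium. AC50 values derive from Hill-equation modelling.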

Experiment [16] in a line: Cell Viability - SH-SY5Y (AID 544; active = well fitted curve in the direction sought with a large enough effect; an effect the other way counts as inactive or inconclusive;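 also: 0% = DMSO alone and -100% = 100 µM tamoxifen; nearly all actives have a fitted effect of over 55% in size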). To be noted: SH-SY5Y neuroblastoma cell viability; series mostly up to 92.2 µM. In short, it runs like this: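 Luminescent ATP read-out (CellTiter-Glo) measures loss of viable SH-SY5Y neuroblastoma cells after 40 hr compound exposure at 37 °C. AC50 values derive from standard Hill modelling of qHTS concentration-response data.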
A short description of experiment [17]: Cell Viability - Renal Proximal Tubule (AID 545; active = well fitted curve in the direction sought with a large enough effect; an effect the other way counts as inactive or inconclusive;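 also: 0% = DMSO only and -100% = 100 µM tamoxifen; nearly all actives have a fitted effect of over 40% in size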). To be noted: renal proximal tubule cells viability; series mostly up to 91.7 µM. Summed up:
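Cytotoxicity is scored as a concentration-dependent drop in cellular ATP in primary rat renal proximal tubule cells exposed for 40 hr. AC50 derives from Hill modelling.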

A short description of experiment [18]: Cell Viability - Mesenchymal (AID 546; active = well fitted curve in the direction sought with a large enough effect; an effect the other way counts as inactive or inconclusive;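 also: cells exposed to compound for 40 hours before reading; 0% = DMSO only and -100% = 100 µM tamoxifen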). To be noted: mesenchymal cells viability, qHTS; series mostly up to 91.7 µM. In short, it runs like this: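 Normal human renal glomerulus-derived kidney mesenchymal cells, 1000 per well in complete medium, were treated with compounds for 40 hr at 37 °C. Viability was read as intracellular ATP by CellTiter-Glo luminescence; AC50 values came from Hill-equation fits of qHTS concentration-response data.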

Experiment [19] has as its target Glucocorticoid receptor (Homo sapiens) (UniProt P04150). The experiment can be described thus: GR-GFP Redistribution (AID 450;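 active = compounds whose dose series gives a full or clear partial fitted curve of increased nuclear translocation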; also: potency is read from the fitted curve at half-maximal effect). To be noted: U2OS GR-GFP nuclear translocation, laser cytometry, 2 h.

Sequence of Cytochrome P450 1A2 (Homo sapiens) (P05177 whole entry, looked up): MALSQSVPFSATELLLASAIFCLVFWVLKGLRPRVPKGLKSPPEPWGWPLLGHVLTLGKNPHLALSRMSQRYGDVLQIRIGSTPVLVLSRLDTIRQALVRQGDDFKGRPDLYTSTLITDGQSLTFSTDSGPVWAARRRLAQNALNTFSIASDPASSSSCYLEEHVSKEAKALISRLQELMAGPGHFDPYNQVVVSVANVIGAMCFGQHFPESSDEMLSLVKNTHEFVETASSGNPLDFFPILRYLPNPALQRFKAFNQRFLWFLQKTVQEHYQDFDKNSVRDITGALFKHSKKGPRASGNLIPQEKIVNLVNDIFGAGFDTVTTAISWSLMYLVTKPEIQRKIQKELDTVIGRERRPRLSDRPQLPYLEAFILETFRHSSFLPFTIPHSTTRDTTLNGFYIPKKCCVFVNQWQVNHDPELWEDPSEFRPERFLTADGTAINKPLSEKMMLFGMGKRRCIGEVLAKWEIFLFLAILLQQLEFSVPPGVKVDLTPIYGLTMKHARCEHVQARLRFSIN

In the case of `COc1ccc2c(c[n+](C)c3c4cc5c(cc4ccc23)OCO5)c1OC`, the activity change, negative = inhibition in [1] (at 38 µM (top of the series)) is 1.37% (inactive). Moreover, the Potency in [2] was 10 µM (active); in [3], > 46 µM (inactive). Further, the outcome in experiment [4] was inactive.

On to `CC[C@@H]1C(=O)OC[C@@H]1Cc1cncn1C`, for which the activity change, negative = inhibition in experiment [1] (at 17.2 µM (top of the series)) is -3.08% (inactive) and 5.87% (inactive); in [5] (at 17.2 µM (top of the series)) it was 75.4% [activator] (active). In addition, in experiment [6] (at 17.2 µM (top of the series)), the activity, negative = inhibition is 1.99% (inactive) and 5.87% (inactive).

With `CN(C)[C@@H]1C(=O)C(C(N)=O)=C(O)[C@@]2(O)C(=O)C3=C(O)c4c(O)cccc4[C@@](C)(O)[C@H]3[C@H](O)[C@@H]12`, the activity change, negative = inhibition was 12.6% (inactive) in [1] (at 17.2 µM (top of the series)) and 0.604% (inactive) in [5] (at 17.2 µM (top of the series)). Further, the Potency in experiment [7], in experiment [8], in experiment [9], in [10] and in experiment [11] was > 92 µM (inactive) throughout. For the same compound, the activity, negative = inhibition in experiment [6] (at 17.2 µM (top of the series)) was 3.84% (inactive). For the same compound, in [4], the call was inactive. Further, in [12], the activity change, negative = cytotoxicity was 0.531% (inactive). The Potency result in experiment [13], in experiment [14], in experiment [15], in experiment [16], in experiment [17] and in experiment [18] was “inactive” each time.

As for `CCCCc1ccc(C(=O)O)nc1`, the activity change, negative = inhibition in experiment [1] (at 17.2 µM (top of the series)) was -4.11% (inactive); in [1] (at 38 µM (top of the series)), -6.7% (inactive); in experiment [5] (at 17.2 µM (top of the series)), -0.081% (inactive); in experiment [5] (at 38 µM (top of the series)), 6.08% (inactive). In addition, the Potency in experiment [2] is 31.6 µM (active) and inactive; in [19], > 46 µM (inactive) and > 20.6 µM (inactive); in [3], > 46 µM (inactive) and > 20.6 µM (inactive). Further, the figures for the activity, negative = inhibition in experiment [6] (at 17.2 µM (top of the series)) and in [6] (at 38 µM (top of the series)) were 6.81% (inactive) and 9.55% (inactive), respectively. Also, the compound was called inactive in experiment [4].

With `C#CCOC(=O)C1=CCCN(C)C1`, the activity change, negative = inhibition was 16.6% (inactive) in experiment [1] (at 38 µM (top of the series)) and 44.2% [activator] (active) in experiment [5] (at 38 µM (top of the series)). Also, the activity, negative = inhibition in experiment [6] (at 38 µM (top of the series)) was 14.7% (inactive). Moreover, the Potency in [19] and in experiment [3] was > 46 µM (inactive) in each case. For the same compound, in [4], the compound was classed as inactive.

As for `O=C(O)CC[N+](=O)[O-]`, the activity change, negative = inhibition in [1] (at 38 µM (top of the series)) was -8.61% (inactive); in experiment [5] (at 38 µM (top of the series)) it was 10% (inactive). In experiment [2], the Potency result is “inactive”. Moreover, the activity, negative = inhibition in experiment [6] (at 38 µM (top of the series)) was 1.14% (inactive). Also, the Potency in experiment [19] and in experiment [3] was > 46 µM (inactive) each time. The call in [4] was inactive.

As to `CNCCc1c[nH]c2ccc(O)cc12`, the activity change, negative = inhibition in experiment [1] (at 38 µM (top of the series)) was 7.75% (inactive); in experiment [5] (at 38 µM (top of the series)), 12.8% (inactive). Also, the Potency entry in experiment [2] is “inactive”. The activity, negative = inhibition in experiment [6] (at 38 µM (top of the series)) was -2.52% (inactive). Further, the Potency in experiment [19] and in experiment [3] was > 46 µM (inactive) each time. Also, in [4], the call was inactive.

As to `C[C@@H]1O[C@H](C[N+](C)(C)C)C[C@H]1O`, the activity change, negative = inhibition in experiment [1] (at 38 µM (top of the series)) was 15.5% (inactive). For the same compound, the Potency in [19] and in experiment [3] was > 46 µM (inactive) in each case. The compound was called inactive in [4].
